# Test results taken from PubChem BioAssay AID686960 (The Scripps Research Institute Molecular Screening Center, 2013).
# The list shows a part of the results. Active and inactive are the calls of the source. Cut-off read from the data, not from the text of the source: active = IC50 below about 10 µM; inactive = the rest.
# Assay: dye displacement from CAG DNA duplex – biochemical, fluorescence, TO-PRO-1 dye, counter-screen for rCAG RNA repeat binder project, dose response (AID 686960)
# Conditions: DNA CAG/GTC duplex TO-PRO-1 dye displacement fluorescence
smiles,measurement,value
O=C1CC(=O)N(Cc2ccccc2)C(=O)N1CCCCCCN1C(=O)CC(=O)N(Cc2ccccc2)C1=O,IC50,11.5 µM (inactive)
